PERK inhibitor – inhibitors of human PERK kinase. CHO PERK-DD fusion, SEAP luminescence translation reporter. inhibition, % at 5.6 µM. 220,000 compounds, 0.17% hits. Q9NZJ5;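 active = inhibition above the mean inhibition of all tested compounds plus 3 SD, set separately per screening campaign, cut at about 2.9% in these data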;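 also: PERK kinase domain activated by AP20187 dimerizer at 100 nM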
eIF4H inh – inhibitors of RNA binding by human eIF4H. Q15056. eIF4H fluorescence polarization binding assay. inhibition, % at 35 µM. 290,000 compounds, 0.94% hits. AID 2012;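 also: calls also rest on retests at 20 µM and on dose response follow-up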
PABP1 MLLE inh – inhibitors of microRNA-mediated deadenylation, human PABP1 MLLE binding; P11940; GST-MLLE / FITC-PAM2 fluorescence polarization; inhibition, % at 20 µM; 360,000 compounds, 0.36% hits; AID 588489; in the data active = inhibition above about 35%, passing the limit was not always enough
PABP FP inh – blocks human PABP binding to poly(A) RNA | 290,000 compounds, 1% hits | P11940 | fluorescence polarization | inhibition, % at 35 µM | AID 2014;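 also: calls also rest on retests at 20 µM and on dose response follow-up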
eIF4E-4G inh – inhibitors of eIF4E and eIF4G interaction in translation initiation; TR-FRET eIF4E-eIF4GI(517-606) binding, 2 h; inhibition, % at 21.7 µM; 220,000 compounds, 0.37% hits; AID 782;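 active = inhibition above about 30%, limit read from the data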
Numbers stand for hits; – = inactive; ? = inconclusive; · = not tested or not shown; + = active, no number; ! = repeats disagree; [ ] = another dose, or the depositor's remark. Compounds with a hit are over-represented: about 1.6% of the library has one in this group of screens. Unless noted, no rule for the calls is given here.

SMILES	PERK inhibitor	eIF4H inh	PABP1 MLLE inh	PABP FP inh	eIF4E-4G inh
O=C(CSc1nnc(COc2ccccc2)n1Cc1ccco1)NCc1ccco1	–	50	–	39	–
COc1ccccc1CNC(=O)C(=O)NCC1CCCO1 (stereo not drawn)	–	+	–	109	–
Cc1ccc(/C=C/C(=O)OCC(=O)NCCN2C(=O)CSC2=O)o1	3.2	–	–	–	–
CS(=O)(=O)N1CCCCC1CCN1CCCCC1 (stereo not drawn)	·	·	–	·	·
Cc1ccc(-c2csc3ncn(CC#N)c(=O)c23)cc1	–	–	–	–	–
O=C(CCNS(=O)(=O)c1cccc(C(F)(F)F)c1)NC1CC1	·	·	–	·	·
Nc1c(C(=O)Nc2ccccc2)sc2nc3c(c(-c4ccco4)c12)CCC3	–	84	–	62	–
CC(OC(=O)Cn1cnc2c1c(=O)n(C)c(=O)n2C)C(=O)NC1CCCCC1C (stereo not drawn)	·	·	–	·	·
COc1ccc(/C=C2\C(=O)N(c3nc(-c4ccc(Br)cc4)cs3)N=C2c2ccccc2)cc1	–	·	·	·	·
O=C(Cc1cccc2ccccc12)NC(NC(=S)Nc1ccccc1Cl)C(Cl)(Cl)Cl (stereo not drawn)	–	–	46	–	–
c1ccc(Cn2ccc(-c3cnc(-c4ccccc4)s3)n2)cc1	–	93	–	–	–
CC(C)N(Cc1nc(-c2ccccc2)no1)C(=O)COc1ccccc1	–	–	–	–	62
c1ccc(CSc2nnc3c(n2)OC(c2ccco2)Nc2ccccc2-3)cc1 (stereo not drawn)	–	4.0	–	–	–
C[C@H]1CN([C@@H](C)CO)C(=O)CCCn2nncc2CO[C@H]1CN(C)C(=O)c1ccccc1	·	·	–	·	·
Cn1cccc1C1CCCN1CC(=O)Nc1ccc(C(N)=O)cc1 (stereo not drawn)	·	·	–	·	·
COc1cc(/C=C2\C(=O)N(c3ccc(NC(C)=O)cc3)N=C2c2ccccc2)ccc1O	–	–	–	–	–
CCOc1ccc(/C=c2\sc3nc(-c4ccco4)nn3c2=O)cc1OCC	–	–	43	–	–
Cc1ccc2nc(-c3ccc(C#N)cc3)c(Cc3cccc(Cl)c3)n2c1	·	·	–	·	·
COc1ccc(N2CCN(C(=O)CN3c4cccc5cccc(c45)S3(=O)=O)CC2)cc1	·	·	–	·	·
N=c1c(C(=O)NCc2ccccc2)cc2c(=O)n3ccccc3nc2n1Cc1ccco1	–	84.4	–	51.7	·
Cc1ccc(NC(=O)c2cnccn2)cc1S(=O)(=O)N1CCCCCC1	·	·	–	·	·
COC(=O)c1ccc(Cn2nnc3c(=O)[nH]c(C4CCCN(S(=O)(=O)c5cccc(Cl)c5)C4)nc32)cc1 (stereo not drawn)	·	–	–	–	·
CCOc1ccc(NC(=O)CCS(=O)(=O)c2ccc(Br)cc2)cc1	·	76	–	–	·
Cc1nc2ccccc2c(=O)n1/N=C/c1ccco1	–	–	–	–	–
CCc1ccc(NC(=S)N2CCNC(=O)C2CC(=O)OC)cc1 (stereo not drawn)	–	–	–	91	–
SMILES	PERK inhibitor	eIF4H inh	PABP1 MLLE inh	PABP FP inh	eIF4E-4G inh
CCCCCc1ccc(C(=O)CCCC)c(=S)[nH]1	–	–	38	–	–
COc1cc(C(=O)N2CCN(S(=O)(=O)c3ccc(C)cc3C)CC2)ccc1OCC(=O)N1CCOCC1	·	·	–	·	·
Cc1ccc(C(=O)NC2CCCCNC2=O)cc1 (stereo not drawn)	–	–	–	–	90
Cc1ccc(S(=O)(=O)NCCCN(C)C)cc1	3.2	–	–	–	–
CN(C)S(=O)(=O)c1cccc(NC(=O)COC(=O)c2cccnc2Cl)c1	·	·	–	·	·
CCOc1ccccc1N(CC(=O)NCCSc1ccccn1)S(=O)(=O)c1ccc(C)cc1	·	86	–	86	·
COc1ccc(NC(=O)/C(C#N)=C/C=C/c2ccco2)cc1	–	–	–	+	–
Cc1ccc(S(=O)(=O)c2cc3c(=O)n4ccccc4nc3n(Cc3ccco3)c2=N)cc1	–	78.3	–	83.1	–
CSc1nsc(NN)n1	·	·	42	·	·
COc1cc(/C=C2/NC(=O)N(Cc3ccccc3F)C2=O)ccc1O	–	–	–	–	–
S=C(Nc1ccc2nc(-c3ccccn3)c(-c3ccccn3)nc2c1)N1CCOCC1	–	–	46	–	–
N#Cc1ccc(OCC(=O)Nc2ccccc2NS(=O)(=O)c2cccs2)cc1	–	53	–	+	–
Cc1c(CCO)c(=O)n2c([nH]c3ccccc32)c1C#N	·	–	–	–	·

Bioassay records: PubChem, several laboratories
